{"source": "paper PMC4552634", "about": "“A New Set of Chemical Starting Points with Plasmodium falciparum Transmission-Blocking Potential for Antimalarial Drug Discovery” (PLoS ONE, 2015)", "note": "The whole screen tested about 13,000 compounds, of which about 3,200 (25%) showed an effect of 50% or more. The list shows a part of the results.", "data": [{"test_system": "P. falciparum stage V gametocytes", "design": "BacTiter-Glo ATP luminescence viability of purified stage V gametocytes in 384-well plates, per cent inhibition versus DMSO", "conditions": "48 h, 5 µM; inhibitor", "units": {"% Inhibition": "%"}, "values": [{"molecule": "Fc1cc(CN2CCCC2)ccc1OCCCN1CCN(c2cccc(Cl)c2Cl)CC1", "note": "[TCMDC-137001]", "% Inhibition": 7.626}, {"molecule": "COc1cc(CNC[C@@H](O)[C@H](Cc2ccccc2)NC(=O)c2cc(OC(C)C)cc(N3CCCCS3(=O)=O)c2)cc(OC)c1", "note": "[TCMDC-134525]", "% Inhibition": 23.04}, {"molecule": "O=C(Nc1ccc(SC(F)(F)F)cc1)Nc1ccnc2ccccc12", "note": "[TCMDC-139287]", "% Inhibition": 73.37}, {"molecule": "N#Cc1ccc(-c2ccc(OCC(O)CN3CCCN(Cc4cccc(O)c4Cl)CC3)cc2)cc1", "note": "(stereo not drawn) [TCMDC-141431]", "% Inhibition": -23.75}, {"molecule": "OC(c1cccc(OCc2ccccc2)c1)C1CN(CCc2ccccc2)CCC1(O)c1ccccc1", "note": "(stereo not shown) [TCMDC-131997]", "% Inhibition": 1.971}, {"molecule": "C[C@@H]([C@@H](CCCc1ccc(Cl)cc1)C(=O)N[C@H](C(=O)Nc1cccnc1)C(C)(C)C)N(O)C=O", "note": "[TCMDC-138383]", "% Inhibition": -4.065}, {"molecule": "COCCN(C)c1ccc(C(=O)Nc2ccccc2)cc1NS(=O)(=O)Cc1ccccc1", "note": "[TCMDC-134575]", "% Inhibition": 41.39}, {"molecule": "CC(=O)c1ccc(N2CCN(C(=O)Nc3ccc(Cl)cc3)CC2)cc1", "note": "[TCMDC-125821]", "% Inhibition": -3.219}, {"molecule": "CC1C(c2cccc(Cl)c2)OCC(C)(C)N1C(=O)CCN1CCCCC1", "note": "(stereo not drawn) [TCMDC-137873]", "% Inhibition": -11.63}, {"molecule": "O=C(Nc1ccccc1Cc1ccccc1)c1ccccc1C(F)(F)F", "note": "[TCMDC-123550]", "% Inhibition": 54.56}, {"molecule": "COc1ccc(CCNCc2ccc3nc(N)c(C)cc3c2)cc1", "note": "[TCMDC-138098]", "% Inhibition": 30.17}, {"molecule": "CC(CN(C)C)C(=O)Nc1ccc(-c2ccc(-c3nc4ccc(C(F)(F)F)cc4[nH]3)cc2)cc1", "note": "(stereo not shown) [TCMDC-137113]", "% Inhibition": -54.47}, {"molecule": "CC(C)S(=O)(=O)N1CCN(Cc2ccc3c(c2)nc(NC(=O)c2ccsc2)n3C[C@H](O)c2ccccc2)CC1", "note": "[TCMDC-138569]", "% Inhibition": -9.312}, {"molecule": "COc1ccc(-c2nc(NC(=O)Cc3ccc4c(c3)OCCO4)sc2C)cc1", "note": "[TCMDC-124374]", "% Inhibition": 41.12}, {"molecule": "COc1cccc(CNC(=O)c2cccc(-c3ccc(CN4CCC(N5CCCC5)CC4)cc3)n2)c1", "note": "[TCMDC-134416]", "% Inhibition": 30.7}, {"molecule": "O=C(Nc1ccc(-c2nc3ccccc3[nH]2)cc1)c1ccc(N2CCCC2)c([N+](=O)[O-])c1", "note": "[TCMDC-124370]", "% Inhibition": 0.2157}, {"molecule": "CN1CCN(c2ccnc3ccc(NC(=O)Nc4cccc5ccccc45)cc23)CC1", "note": "[TCMDC-139346]", "% Inhibition": 6.615}, {"molecule": "CNc1ccc(CNCc2cccc(-c3ccc(-c4nc5ccc(C(F)(F)F)cc5[nH]4)cc3)c2)cc1", "note": "[TCMDC-132982]", "% Inhibition": -73.95}, {"molecule": "Cc1cc(N2CCN(C)CC2)nc2ccc(NC(=O)Cc3cccc(C(F)(F)F)c3)cc12", "note": "[TCMDC-123590]", "% Inhibition": 92.11}, {"molecule": "Clc1ccc(-c2ncc(-c3ccncc3)[nH]2)cc1Cl", "note": "[TCMDC-135775]", "% Inhibition": -31.04}, {"molecule": "O=C(NCc1ccccc1)NC1CCN(c2ccnc3cc(Cl)ccc23)C1", "note": "(stereo not shown) [TCMDC-133402]", "% Inhibition": -15.46}, {"molecule": "COc1ccc(CN2CCCN(Cc3cccc(NC(=O)c4cc5ccccc5s4)c3)CC2)cc1", "note": "[TCMDC-141867]", "% Inhibition": -63.54}, {"molecule": "COc1ccc(N(c2nc(-c3cc(Cl)ccc3Cl)cs2)C2CCNCC2)cc1", "note": "[TCMDC-136654]", "% Inhibition": 103.4}, {"molecule": "Fc1ccc2[nH]c(-c3ccc(-c4ccc(CNCc5cnn(-c6ccccc6)n5)cc4)cc3)nc2c1.O=C(O)C(F)(F)F", "note": "[TCMDC-132969]", "% Inhibition": 45.68}, {"molecule": "CCOC(=O)c1ccc(NC(=O)N[C@@H](Cc2ccccc2)C(=O)NC2CCN(Cc3ccc(OCCCN(C)C)cc3)C2)cc1", "note": "(stereo partly shown) [TCMDC-140501]", "% Inhibition": 106.4}, {"molecule": "Cc1cccc(C=NNc2cc(C)nc3ccc(F)cc23)n1", "note": "[TCMDC-142019]", "% Inhibition": -41.63}, {"molecule": "CCCN(CCC)CCCN(CCCN(CCC)CCC)c1cc(C)nc(Nc2ccc3cc(Br)ccc3c2)n1", "note": "[TCMDC-138006]", "% Inhibition": 102.3}, {"molecule": "NC(=O)c1ccc(NC(=O)CN(Cc2ccc(Cl)cc2)S(=O)(=O)c2ccccc2)cc1", "note": "[TCMDC-124454]", "% Inhibition": 35.94}, {"molecule": "COc1cccc(OC)c1OCCCOc1c(C)nc(N)nc1N", "note": "[TCMDC-131352]", "% Inhibition": 5.526}, {"molecule": "CCc1ccc(C2=Nn3c(nnc3-c3cccs3)SC2)cc1", "note": "[TCMDC-124336]", "% Inhibition": 80.16}, {"molecule": "COc1ccc(-c2nc3nc4ccccc4cc3[nH]2)c(OCC(O)CNC(C)C)c1", "note": "(stereo not drawn) [TCMDC-137443]", "% Inhibition": 26.08}, {"molecule": "CCN1CCN(c2cc(C)c3cc(NC(=O)c4cccc(C(F)(F)F)c4)ccc3n2)CC1", "note": "[TCMDC-125572]", "% Inhibition": -33.11}, {"molecule": "Oc1ccc2nc(NCCCc3ccccc3)nc(NCCc3ccccc3)c2c1", "note": "[TCMDC-138406]", "% Inhibition": 91.92}, {"molecule": "C=CC[C@H](C[C@H](O)[C@H](Cc1ccccc1)NC(=O)c1nn(-c2ccccc2)nc1C)C(=O)NC1CCCCC1", "note": "[TCMDC-141422]", "% Inhibition": -47.48}, {"molecule": "O=C(Nc1ccc(Br)cc1)Nc1ccc(Cn2ncc(N3CCCNCC3)c(Cl)c2=O)cc1", "note": "[TCMDC-133329]", "% Inhibition": -9.301}, {"molecule": "COC(=O)c1cccc(CNCc2ccc(-c3ccc(-c4nc5cccc(C)c5[nH]4)s3)cc2)c1.O=C(O)C(F)(F)F", "note": "[TCMDC-132950]", "% Inhibition": 57.35}, {"molecule": "O=C(CCc1cccnc1)Nc1cccc(-c2ccc(-c3nc4ccc(C(F)(F)F)cc4[nH]3)cc2)c1", "note": "[TCMDC-132148]", "% Inhibition": -27.41}, {"molecule": "O=C(c1cccc(-c2noc(C(F)(F)F)n2)c1)N1CCN(c2nsc3ccccc23)CC1", "note": "[TCMDC-132425]", "% Inhibition": -18.4}, {"molecule": "COc1cccc(-c2cc(C(=O)Nc3cc(Oc4ccc(O)cc4)cc([N+](=O)[O-])c3)on2)c1", "note": "[TCMDC-125290]", "% Inhibition": -10.41}, {"molecule": "COc1cc(NCCCNC(=O)c2ccc(Cl)c(Cl)c2)nc2ccccc12", "note": "[TCMDC-140373]", "% Inhibition": -10.34}, {"molecule": "CCN1CCC(N(Cc2ccc(-c3ccc(C(F)(F)F)s3)cc2)C(=O)Cn2c(CCc3cccc(F)c3F)nc(=O)c3ccccc32)CC1", "note": "[TCMDC-141282]", "% Inhibition": 107.7}, {"molecule": "O=C(Cc1ccccc1)NC1(c2ccccc2)CCN(CCc2c[nH]c3ccc(F)cc23)CC1", "note": "[TCMDC-131991]", "% Inhibition": 26.26}, {"molecule": "CC(c1cccc(Nc2nccc(-c3c(-c4cccc(NC(=O)c5c(F)cccc5F)c4)nn4ncccc34)n2)c1)S(C)(=O)=O", "note": "(stereo not shown) [TCMDC-135696]", "% Inhibition": -68.26}]}]}
